# Bioassay records as filed in PubChem.
# A selection follows.
# aSyn UTR act: Activators working through SNCA 5'UTR binding (MLPCN); alpha-synuclein 5'UTR reporter, activators screen; activity score, % (tested at 7.5 µM), hits read low; hit rate 7.1% among 300,000; AID 1814; in the data active = activity score below about -60%
# The depositor's hits bear a star.
SMILES,aSyn UTR act
Cc1ccc(NC(=O)c2ccccc2NC(=O)c2cccs2)cc1,-80.1*
CN(C)CCNC(=O)c1cc2c(s1)-c1ccc(Cl)cc1SC2,100.5
CC(O)/C=C/c1ccc2ccccc2n1 (stereo not drawn),-153.6*
O=C(NCCc1ccccc1)c1ccccc1NC(=O)C1CC=CCC1C(=O)O (stereo not drawn),-133.3*
CC(=O)Nc1ccc(S(=O)(=O)c2ccc([N+](=O)[O-])cc2)cc1,-72.2*
O=C(Nc1ccccc1)Nc1ccc(Cl)nc1Cl,-93.5*
CCOC(=O)c1[nH]c2ccc(OC)cc2c1C,-122.3*
Cc1cc(O)c(C(=O)Cc2csc(C)n2)c(O)c1,-131.7*
Cc1cccc(COc2ccc(/C=N/NC(=O)c3nnn(-c4nonc4N)c3COc3ccc(F)cc3)cc2)c1,-158.7*
O=C(Nc1nc2ccccc2[nH]1)c1ccc(Cl)cc1,65.9
CCOC(=O)c1cnc2c(-c3ccccc3)cnn2c1C,-112.4*
Cc1ccc(NC(=O)OC(C)CNC(=O)Oc2cccc(C)c2)cc1 (stereo not drawn),-93.0*
O=C(Nc1ccccc1)NC1CCCCCCC1,-106.2*
N#Cc1c(NC(=O)C2CC2)sc2c1CCCCC2,-119.2*
COCCNC(=O)CSc1nc(-c2ccccc2)cs1,-72.5*
CCCCCCN1Cc2ccccc2C1,-117.1*
Cc1sc(NC(=O)c2ccco2)nc1-c1ccccc1,-94.6*
Cc1cc(C(=O)CSc2ncccn2)c(C)n1-c1cccc(F)c1,-83.5*
NC(=O)c1cc(-c2csc(-c3cccnc3)n2)ccc1O,-102.5*
CCC(=O)Nc1nc2ccc3sc(C)nc3c2s1,-86.3*
O=C(Nc1ccc2c(c1)nc1n2CCOC1)c1ccco1,-66.2*
CCc1nnc(NC(=O)c2cccc(C(=O)Nc3nnc(CC)s3)n2)s1,66.0
Cc1nc2ccc(C(=O)Nc3cccc([N+](=O)[O-])c3)cc2s1,-126.8*
Cc1ccc(-n2nc3ccc(NC(=O)/C=C/c4ccco4)cc3n2)cc1,-201.8*
Cc1cccc(C)c1NS(=O)(=O)c1ccc(-c2cnc(C3CC3)o2)cc1,102.7
SMILES,aSyn UTR act
O=C(Cc1ccc(-c2ccccc2)cc1)NCc1ccccc1,104.5
Cc1ccc2c(c1)C(=NC1CCCCC1)c1cc3ccccc3nc1-2,-206.3*
Nc1cccc(-c2nc3ccccc3s2)c1,-66.5*
Cc1ccc2nc(-c3ccc(SCC(=O)Nc4ccc5c(c4)OCCO5)nc3)[nH]c2c1,-327.5*
COc1ccc(/C(C)=N/Nc2ccc(F)cc2F)c(O)c1,-96.7*
CCOC(=O)c1cnc2c(-c3ccc(Cl)cc3)cnn2c1C,-97.6*
CCc1ccc(N2Cc3ccccc3C2)cc1,-150.6*
O=C(COc1ccccc1O)Nc1ccccc1Cl,-98.8*
Nc1ccccc1C#Cc1ccc([N+](=O)[O-])cc1,-261.6*
O=C(Nc1ccccc1C(F)(F)F)c1cc2ncc(CCCl)cn2n1,-80.7*
COc1cc(O)sc1C=Nc1ccc(Cl)cc1,-92.1*
O=C(Nc1nc2ccccc2[nH]1)c1cccc([N+](=O)[O-])c1,-250.4*
COC(=O)c1ccc2c(c1)C(C)(C)C(/C=C/c1ccccc1O)=[N+]2C,118.3
CCOC(=O)C1CCCN(C(=O)c2ccc3oc(CCc4ccccc4)nc3c2)C1 (stereo not drawn),-72.2*
Cc1ccccc1Oc1cc(NC(=O)Cn2cnc([N+](=O)[O-])c2)cc([N+](=O)[O-])c1,-90.8*
CCCC(=O)Nc1nc2ccc(C(=O)OCC)cc2s1,-135.8*
CSc1ccc(-c2cc(=O)c3ccccc3o2)cc1,-328.1*
COc1ccc2c(c1OC)C(=O)N1c3ccccc3COC21 (stereo not drawn),-139.9*
Nn1c(SCc2ccccc2)nc2c(cnn2-c2ccccc2)c1=O,-89.8*
Cc1nc2ccccc2n1-c1nc(-c2ccco2)cc(C(F)(F)F)n1,90.4
COc1ccc2cnn(-c3ccc(OC(F)(F)F)cc3)c(=O)c2c1OC,-90.1*
COC(=O)c1cc(C(=O)Nc2nc3ccccc3[nH]2)cc([N+](=O)[O-])c1,-161.6*
Cc1ccc(C2CCN(C(=S)NC(C)(C)C)C2)cc1 (stereo not drawn),-92.9*
CN(C)c1ccc(/C=N\NC(=O)c2csnn2)cc1,-146.1*
COc1cc2ccccc2cc1C(=O)N/N=C/c1ccc2c(c1)OCO2,-163.5*
SMILES,aSyn UTR act
CCCN1CCN(CCCNC(=O)c2ccc3nc(N4CCCCC4)sc3c2)CC1,-214.4*
O=C1CC(c2ccccc2Cl)=NN(c2ncnc3ccccc23)C1=O,-73.7*
S=C(Nc1cc(Cl)cc(Cl)c1)NC1CCN(Cc2ccccc2)CC1,72.0
O=C(CCNc1cc(Cl)cc(Cl)c1)c1cccs1,-93.5*
O=C(CCC1CCCCC1)Nc1nccs1,-61.7*
C=CCOC(=O)c1sc(NC(=O)c2ccco2)nc1C,-167.4*
Cc1ccc2nc(-c3ccc(NC(=O)CN(c4ccccc4C)S(C)(=O)=O)cc3)sc2c1,-164.2*
CC(=O)c1ccc(-c2nc3ccccc3n2C)o1,-142.5*
COc1ccc(/C(C)=N/Nc2ccc(C(=O)O)cc2)cc1OC,-137.3*
FC(F)(F)c1cc(Cl)c2nc(-c3ccccc3)cn2c1,-79.6*
CC(=O)Nc1ccc(-c2csc(Nc3ncccn3)n2)cc1,-89.4*
CC1CCN(Cc2c(C(=O)N/N=C/c3cc(Cl)ccc3O)nnn2-c2nonc2N)CC1,62.1
Nc1cc(Cl)ccc1C(=O)OCC(=O)N1CCCC1,-69.5*
Cc1cccc(NC(=O)c2cc(-c3ccc(C)c(C)c3O)n[nH]2)c1,-210.5*
COc1ccc(C(=O)Nc2ccc(Oc3nc(C)nc4sc(-c5ccccc5)cc34)cc2)cc1OC,-120.4*
Cc1ccc(NC(=O)c2cc(=O)c3ccccc3o2)c(C)c1,-95.9*
Cc1ccn2c(C(=O)c3ccc(Cl)cc3)cnc2c1,-81.5*
CC(=O)Nc1c(O)nc(SCC(=O)Nc2ccc(C(C)=O)cc2)[nH]c1=O,-156.6*
CC(C)(C)c1ccc(C(=O)NC(=S)Nn2cnnc2)cc1,-76.3*
Brc1ccc(-c2nnc(-c3cccc(Br)c3)o2)cc1,-127.2*
Cc1ccc(-n2c(C(C)C)nc3oc4ccccc4c(=O)c3c2=O)cc1,-111.4*
Cc1c(C(=O)NNC(=S)Nc2cccc(Cl)c2)nnn1-c1ccccc1,-68.8*
Cc1cccc(Nc2nnc(SCC(=O)NC(=O)Nc3ccc4c(c3)OCCO4)s2)c1,-95.2*
N#C/C(=C(/O)c1cccs1)c1nc2ccccc2[nH]1,-102.4*
COC(=O)/C(=C/c1cccc([N+](=O)[O-])c1)NC(=O)c1ccc(OC)cc1,-216.3*
SMILES,aSyn UTR act
Cc1ccc(NC(=O)NC2=NN(c3ccccc3)C(=O)/C2=C2/CCCN2C)cc1,-62.7*
CCOC(=O)C1(Cc2cccc(OC)c2)CCCN(C(=O)c2cc(CC(C)C)[nH]n2)C1 (stereo not drawn),-118.0*
CC(=O)c1ccc(N2CCc3ccccc3C2)c([N+](=O)[O-])c1,-68.0*
Nc1nc(CSC(=S)N2CCOCC2)nc(Nc2ccc(F)cc2)n1,-70.4*
CC(C)C[C@H]1CN=C(Nc2ccccc2)N1CCCC1CCCCC1,-69.5*
Cc1occc1C(=O)N/N=C/C=C/c1ccccc1,-138.1*
O=C(Nc1ccc(O)c(-c2nc3ccccc3s2)c1)C1=COCCO1,-77.7*
